Laboratory results as given in PubChem BioAssay (NCI).
Compounds without any hit were thinned out: in the full panel of roughly 83,000, 20% have a hit.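 Activity criterion: percent growth below 10, measured after cells in 96-well plates were exposed to a single compound concentration for 48 hours.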 Unmarked numbers belong to inactive results. Calls of active or inactive are those of the source.

test system: HL-60(TB) leukemia; test: NCI-60 one-dose screen, 48 h (100 = growth as untreated, 0 = no growth, -100 = all killed); conditions: 10 µM unless noted

Compound	growth
c1ccc(-c2c(-c3ccccc3)[n+](Cc3ccc4ccccc4c3)c(-c3ccc(-c4nc5ccccc5s4)cc3)n2Cc2ccc3ccccc3c2)cc1	-57.2% (active)
CCOC(=O)CNC(=O)Sc1ccc(C(C)(C)C)cc1	64.4%
N#Cc1nc(-c2cccc(Br)c2)cc(-c2ccc(Nc3nc(N4CCCCC4)nc(N4CCCCC4)n3)cc2)c1N	-16.4% (active)
